Experimental data as given in PubChem BioAssay (EPA / NIEHS).
Inconclusive results are not listed. The source made the active and inactive calls. Rule for the calls: active = hit-call score of the fitted dose curve at least 0.9, where 1 is the maximum; inconclusive = response in the unintended direction; inactive = score below 0.9.

Target: Cellular tumor antigen p53 (Homo sapiens) (UniProt P04637)
Experiment: TOX21_p53_BLA_p2_ratio: Tox21 HCT-116 p53 Agonism Beta-lactamase Assay, Ratio, Phase 2 (AID 2283592)
How it was run: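 Readout: blue/green (460/530 nm) FRET emission ratio after 2 h CCF4-AM loading at room temperature, excitation 405 nm. HCT116 p53 bla cells, 16 h compound exposure at 37C, 5% CO2; agonist direction fitted against DMSO baseline.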

Sequence of Cellular tumor antigen p53 (Homo sapiens) (P04637 whole entry, looked up): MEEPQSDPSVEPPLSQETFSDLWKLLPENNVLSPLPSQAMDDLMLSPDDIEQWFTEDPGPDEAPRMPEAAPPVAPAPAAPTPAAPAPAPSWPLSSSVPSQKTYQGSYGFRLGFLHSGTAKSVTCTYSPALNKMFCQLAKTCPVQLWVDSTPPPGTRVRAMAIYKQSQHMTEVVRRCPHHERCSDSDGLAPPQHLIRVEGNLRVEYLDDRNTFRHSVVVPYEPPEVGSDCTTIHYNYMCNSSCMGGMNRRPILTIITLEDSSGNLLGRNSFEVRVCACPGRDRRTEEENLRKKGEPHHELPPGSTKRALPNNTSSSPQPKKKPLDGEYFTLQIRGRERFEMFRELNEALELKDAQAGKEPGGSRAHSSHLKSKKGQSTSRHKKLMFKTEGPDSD

Row | SMILES | outcome | AC50
1 | [O]=[Bi][O][Bi]=[O] | inactive | 
2 | O=C(O)CC(=O)O | inactive | 
3 | Cc1cc(OI)c(C(C)C)cc1-c1cc(C(C)C)c(OI)cc1C | inactive | 
4 | O=C(NCCCN1CCOCC1)c1ccc(Cl)cc1 | inactive | 
5 | CO/N=C(\C(=O)N[C@@H]1C(=O)N2C(C(=O)O)=C(C[N+]3(C)CCCC3)CS[C@H]12)c1csc(N)n1 | inactive | 
6 | O=C(c1ccccc1)C1(O)CCCCC1 | inactive | 
7 | COC(=O)Nc1nc2ccc(C(=O)c3cccs3)cc2[nH]1 |  | 94.3 nM (active)
8 | N=C(N)c1ccccc1 | inactive | 
9 | C=CC(=O)OCC1CCCO1 (stereo not given) | inactive | 
10 | CCOC(=O)C1=C[C@]2(CC)CCCN3CCc4c(n1c1ccccc41)[C@@H]32 | inactive | 
11 | CCCCCO | inactive | 
12 | COc1ccc(CN(CCN(C)C)c2ncccn2)cc1 | inactive | 
13 | C[C@@H](N)C(=O)O | inactive | 
14 | O=C[C@H](O)[C@@H](O)[C@H](O[C@H]1O[C@H](CO)[C@@H](O[C@H]2O[C@H](CO)[C@@H](O)[C@H](O)[C@H]2O)[C@H](O)[C@H]1O)[C@H](O)CO | inactive | 
15 | CC(CN(C)C)CN1c2ccccc2S(=O)(=O)c2ccccc21 (stereo not given) | inactive | 
16 | C#CC(O)CCCCC (stereo not given) | inactive | 
17 | Cc1cccc(C)c1OCC(C)N (stereo not given) | inactive | 
18 | CCC(C)(Oc1ccc(C2(c3ccc(OC(C)(CC)C(=O)O)cc3)CCCCC2)cc1)C(=O)O (stereo not given) | inactive | 
19 | O=C(O)CCCCCCC(=O)O | inactive | 
20 | CC1(C)S[C@@H]2[C@H](NC(=O)Cc3ccccc3)C(=O)N2[C@H]1C(=O)O | inactive | 

Row | SMILES | outcome | AC50
21 | C#C[C@]1(O)CC[C@H]2[C@@H]3CCC4=CC(=O)CC[C@@H]4[C@H]3C(=C)C[C@@]21CC | inactive | 
22 | O=C1OC(OC(=O)c2cccnc2Nc2cccc(C(F)(F)F)c2)c2ccccc21 (stereo not given) | inactive | 
23 | Nc1nc2c(ncn2COCCO)c(=O)[nH]1 | inactive | 
24 | CC(C)NC[C@@H](O)COc1cccc2ccccc12 | inactive | 
25 | Nc1nc(N)nc(-c2cc(Cl)ccc2Cl)n1 | inactive | 
26 | O=C(O)[C@H]1CN(C/C=C/P(=O)(O)O)CCN1 | inactive | 
27 | Oc1ccc(C2CNCCc3c2cc(O)c(O)c3Cl)cc1 (stereo not given) | inactive | 
28 | COC(=O)Nc1nc2ccc(C(=O)c3ccccc3)cc2[nH]1 |  | 192 nM (active)
29 | CCOC(=O)C1=C(C)NC(C)=C(C(=O)OC)C1c1cccc(Cl)c1Cl (stereo not given) | inactive | 
30 | O=c1[nH][nH]c2ccccc12 | inactive | 
31 | NS(=O)(=O)c1cc2c(cc1Cl)NC(Cc1ccccc1)NS2(=O)=O (stereo not given) | inactive | 
32 | NC(=O)c1ccc[n+]([C@@H]2O[C@H](COP(=O)([O-])OP(=O)(O)OC[C@H]3O[C@@H](n4cnc5c(N)ncnc54)[C@H](O)[C@@H]3O)[C@@H](O)[C@H]2O)c1 | inactive | 
33 | O=C(CO)[C@@H](O)[C@H](O)[C@@H](O)CO | inactive | 
34 | CC(=O)CCC=C(C)CC/C=C(\C)CC/C=C(\C)CCC=C(C)C | inactive | 
35 | Brc1ccc(-c2ccccc2)cc1 | inactive | 
36 | C=CCc1ccccc1OCC(O)CNC(C)C (stereo not given) | inactive | 
37 | O=C(O)CCNC(=O)c1ccccc1 | inactive | 
38 | NC(=O)Cc1cccc2ccccc12 | inactive | 
39 | NC(=O)N1c2ccccc2CC(=O)c2ccccc21 | inactive | 

Target: Cellular tumor antigen p53 (Homo sapiens) (UniProt P04637)
Experiment: TOX21_p53_BLA_p3_ratio: Tox21 HCT-116 p53 Agonism Beta-lactamase Assay, Ratio, Phase 3 (AID 2283596)
How it was run: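 Cells were seeded at 4000/well, rested 5 h at 37C, then dosed with DMSO compound solutions (217-fold dilution) for 16 h. CCF4-AM substrate was loaded for 2 h at room temperature, and the 460/530 nm emission ratio was fitted for gain of signal versus DMSO.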

Row | SMILES | outcome | AC50
40 | [O]=[Bi][O][Bi]=[O] | inactive | 
41 | O=C(O)CC(=O)O | inactive | 
42 | Cc1cc(OI)c(C(C)C)cc1-c1cc(C(C)C)c(OI)cc1C | inactive | 
43 | O=C(NCCCN1CCOCC1)c1ccc(Cl)cc1 | inactive | 
44 | CO/N=C(\C(=O)N[C@@H]1C(=O)N2C(C(=O)O)=C(C[N+]3(C)CCCC3)CS[C@H]12)c1csc(N)n1 | inactive | 
45 | O=C(c1ccccc1)C1(O)CCCCC1 | inactive | 
46 | COC(=O)Nc1nc2ccc(C(=O)c3cccs3)cc2[nH]1 |  | 45.8 nM (active)
47 | N=C(N)c1ccccc1 | inactive | 
48 | C=CC(=O)OCC1CCCO1 (stereo not given) | inactive | 
49 | CCOC(=O)C1=C[C@]2(CC)CCCN3CCc4c(n1c1ccccc41)[C@@H]32 | inactive | 
50 | CCCCCO | inactive | 
51 | COc1ccc(CN(CCN(C)C)c2ncccn2)cc1 | inactive | 
52 | C[C@@H](N)C(=O)O | inactive | 
53 | CC(CN(C)C)CN1c2ccccc2S(=O)(=O)c2ccccc21 (stereo not given) | inactive | 
54 | C#CC(O)CCCCC (stereo not given) | inactive | 
55 | Cc1cccc(C)c1OCC(C)N (stereo not given) | inactive | 
56 | O=C(O)CCCCCCC(=O)O | inactive | 
57 | CC1(C)S[C@@H]2[C@H](NC(=O)Cc3ccccc3)C(=O)N2[C@H]1C(=O)O | inactive | 

Row | SMILES | outcome | AC50
58 | C#C[C@]1(O)CC[C@H]2[C@@H]3CCC4=CC(=O)CC[C@@H]4[C@H]3C(=C)C[C@@]21CC | inactive | 
59 | O=C1OC(OC(=O)c2cccnc2Nc2cccc(C(F)(F)F)c2)c2ccccc21 (stereo not given) | inactive | 
60 | Nc1nc2c(ncn2COCCO)c(=O)[nH]1 | inactive | 
61 | CC(C)NC[C@@H](O)COc1cccc2ccccc12 | inactive | 
62 | Nc1nc(N)nc(-c2cc(Cl)ccc2Cl)n1 | inactive | 
63 | O=C(O)[C@H]1CN(C/C=C/P(=O)(O)O)CCN1 | inactive | 
64 | COC(=O)Nc1nc2ccc(C(=O)c3ccccc3)cc2[nH]1 | inactive | 
65 | CCOC(=O)C1=C(C)NC(C)=C(C(=O)OC)C1c1cccc(Cl)c1Cl (stereo not given) | inactive | 
66 | O=c1[nH][nH]c2ccccc12 | inactive | 
67 | NS(=O)(=O)c1cc2c(cc1Cl)NC(Cc1ccccc1)NS2(=O)=O (stereo not given) | inactive | 
68 | NC(=O)c1ccc[n+]([C@@H]2O[C@H](COP(=O)([O-])OP(=O)(O)OC[C@H]3O[C@@H](n4cnc5c(N)ncnc54)[C@H](O)[C@@H]3O)[C@@H](O)[C@H]2O)c1 | inactive | 
69 | O=C(CO)[C@@H](O)[C@H](O)[C@@H](O)CO | inactive | 
70 | CC(=O)CCC=C(C)CC/C=C(\C)CC/C=C(\C)CCC=C(C)C | inactive | 
71 | Brc1ccc(-c2ccccc2)cc1 | inactive | 
72 | C=CCc1ccccc1OCC(O)CNC(C)C (stereo not given) | inactive | 
73 | O=C(O)CCNC(=O)c1ccccc1 | inactive | 
74 | NC(=O)Cc1cccc2ccccc12 | inactive | 
75 | NC(=O)N1c2ccccc2CC(=O)c2ccccc21 | inactive | 
